# High-throughput results (PubChem BioAssay)
# KB-3-1 tox: qHTS assay for MDR1-selective chemotherapeutics: Primary screen using the parental adenocarcinoma cell KB-3-1; KB-3-1 viability, CellTiter-Glo ATP luminescence, 72 h; hit rate 1.4% among 400,000; Potency, µM (top dose mostly 46.1 µM), actives largely listed as cytotoxic; AID 1347075, 2019; note: nearly all actives have a fitted effect of over 60% in size
#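 Here the drug-naive KB-3-1 line serves as comparator for MDR sub-line selectivity; cells received compound titrations, 72 h at 37 °C, then CellTiter-Glo readout.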
# ASM inhibitor: Inhibitors of Secretory Acid Sphingomyelinase (S-ASM): qHTS. Sphingomyelin phosphodiesterase (Homo sapiens), P17405. placental ASM, HMU-PC fluorogenic substrate, 60 min. Potency, µM (top dose mostly 57.5 µM), hits mostly inhibitors. hit rate 0.006% among 340,000
# Target sequence (P17405 47-631 limits assumed): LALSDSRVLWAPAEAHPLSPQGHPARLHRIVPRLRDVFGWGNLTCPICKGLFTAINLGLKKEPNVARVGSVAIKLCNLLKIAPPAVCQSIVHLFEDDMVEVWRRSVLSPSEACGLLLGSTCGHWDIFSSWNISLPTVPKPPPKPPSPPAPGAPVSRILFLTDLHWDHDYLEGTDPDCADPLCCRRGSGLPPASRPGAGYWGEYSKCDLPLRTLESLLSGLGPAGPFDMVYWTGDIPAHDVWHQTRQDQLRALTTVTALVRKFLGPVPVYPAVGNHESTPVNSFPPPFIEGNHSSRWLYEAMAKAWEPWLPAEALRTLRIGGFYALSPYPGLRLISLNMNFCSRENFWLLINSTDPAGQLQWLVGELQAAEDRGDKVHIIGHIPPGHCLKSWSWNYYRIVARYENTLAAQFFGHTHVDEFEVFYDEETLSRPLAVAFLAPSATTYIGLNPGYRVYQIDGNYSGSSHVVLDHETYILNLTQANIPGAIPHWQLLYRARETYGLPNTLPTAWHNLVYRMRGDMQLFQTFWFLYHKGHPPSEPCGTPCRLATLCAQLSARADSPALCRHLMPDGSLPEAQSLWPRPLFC
#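 Human placenta-derived ASM preincubated with compound 10 min at room temperature, then reacted with 9 uM (final) fluorogenic HMU-PC substrate for 60 min at 37 C. Stop solution raises pH to 10; fluorescence read at Ex 386/Em 447 nm.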
# MCF10A rerep: A quantitative high throughput screen for small molecules that induce DNA re-replication in MCF 10a normal breast cells. hit rate 2.9% among 350,000. MCF 10A DNA re-replication, Hoechst nuclear intensity, 48 h. Potency, µM (doses to about 46.1 µM), most hits filed as activators. AID 624296, 2012; note: nearly all actives have a fitted effect of over 50% in size
# SW480 rereplic: A quantitative high throughput screen for small molecules that induce DNA re-replication in SW480 colon adenocarcinoma cells; SW480 DNA re-replication, Hoechst DNA content imaging, 48 h; Potency, µM (top dose mostly 46.1 µM), usual class: activators; hit rate 1.8% among 340,000; note: nearly all actives have a fitted effect of over 55% in size
#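 DNA re-replication was detected as more nuclei of elevated Hoechst intensity after 48 hr exposure to compound (23 nL pinned per well of 250 cells).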
# KB-V1 MDR tox: qHTS assay for MDR1-selective chemotherapeutics: Primary screen using the drug-selected MDR subline cells KB-V1; Potency, µM (titrated, usually from 46.1 µM), most hits filed as cytotoxic; AID 1347076, 2019; hit rate 3.4% among 400,000; KB-V1 MDR cells viability, CellTiter-Glo, 72 h; note: nearly all actives have a fitted effect of over 60% in size
#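 Luminescent ATP read-out (CellTiter-Glo, 10 min) measures survival of drug-selected KB-V1 MDR cells after 72 h, 37 degrees C compound exposure. Medium: phenol-red-free DMEM, 10% FBS. Values from fitted concentration-response curves.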
# Giardia killer: Small Molecules that selectively kill Giardia lamblia: qHTS; Giardia lamblia trophozoite viability; activity change, % at 7.66 µM, hits read low; hit rate 0.15% among 340,000; in the data active = activity change below about -80%; inconclusive = between about -30% and that limit;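 note: parasites exposed to compound for two days anaerobically before the ATP read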
#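 Compounds were tested on trophozoites seeded at 100 cells/well and held 48 hrs at 37 deg C anaerobically. An ATP-based luminescent kit measured the remaining live cells.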
# A number is an active result; - = inactive; ? = inconclusive; . = not tested or not shown; ! = not active in a repeat; [ ] = dose if it differs, or a comment. Sampled rows, rich in hits. Any-hit rate of the full collection: about 6.9%. Unless noted, calls come from the whole dose curve; as a rule, active = well fitted curve in the direction sought with a large enough effect; inconclusive = small, poorly fitted or top-dose-only effect, or another doubt; inactive = no such curve, though single readings can be large; an effect the other way counts as inactive or inconclusive.
SMILES,KB-3-1 tox,ASM inhibitor,MCF10A rerep,SW480 rereplic,KB-V1 MDR tox,Giardia killer
CCN(CC)S(=O)(=O)c1ccc(OC)c(NC(=O)c2cc3c(=O)n4ccccc4nc3s2)c1,-,-,16.4µM,-,-,-
Nc1[nH]c(=S)[nH]c(=O)c1N=O,?,.,.,.,-,.
O=Cc1ccc(Cl)cc1,-,.,.,.,-,.
C=CCOc1c(Br)cc(C2C3=C(CCCC3=O)N(C)C3=C2C(=O)CCC3)cc1OCC,-,-,-,23µM,-,-
O=C(NCC(=O)N1CCN(C(c2ccccc2)c2ccccc2)CC1)c1ccccc1F,-,-,-,-,?,-
CC1=Nc2cc(C(=O)O)ccc2Sc2ccc(C)cc21,-,-,-,-,-,-
Cc1ccc(-c2[nH]ncc2CNC(C)c2ccccc2)cc1 (centres undefined),-,.,.,.,-,-
O=C(CCc1ccccc1)Nc1ccc(Cl)cn1,5.8µM,-,5.8µM,6.51µM,?,-
O=C(CCCn1c(=O)[nH]c2cc(Cl)ccc2c1=O)NC1CCCCCC1,-,-,-,-,21µM,-
O=C(NCc1ccc(F)cc1)c1cnc(N2CCCCC2)c2ccccc12,-,.,.,.,-,.
CCCOc1ccc(CN(C(=O)c2cc(=O)c3ccc(C)cc3o2)C2CCS(=O)(=O)C2)cc1 (centres undefined),-,.,.,.,-,.
Cc1ccccc1OCc1nnc(SCc2cc(=O)[nH]c3ccccc23)n1-c1ccccc1,?,-,?,?,16µM,-
CCCCN(CCCC)c1ccc(/C=C2\C=Cc3ccccc32)cc1,-,.,.,.,-,.
Cc1ccc(-c2cc(-c3ccco3)c3c(N)c(C(=O)NN)oc3n2)cc1,?,-,7.31µM,20.6µM,-,-
CC1(C)Cc2c(C#N)c(N3CCN(C(=O)c4ccccc4)CC3)nc(-c3ccco3)c2CS1,?,-,13µM,-,?,-
Cc1ccc(NC(=O)Cn2c(=O)n(CC(=O)NCCc3ccccc3)c(=O)c3ccccc32)cc1C,-,.,.,.,-,.
COc1ccc(-c2oc3ccc(-c4ccc(OC)nc4)cc3c2-c2ccc(OC)cc2)cc1,-,-,6.5µM,?,-,-
COc1ccccc1C1CC(=O)Nc2cc(C)c(C)cc21 (centres undefined),16.4µM,-,-,20.6µM,9.2µM,-
CCSc1oc(-c2ccco2)nc1S(=O)(=O)c1ccc(C)cc1,-,-,-,-,?,-
CCOC(=O)Nc1ccc(N2CCOCC2)c(S(=O)(=O)Nc2ccc(Cl)cc2)c1,-,-,?,21µM,?,-
COc1ccc(N2Cc3cccc(C(=O)Nc4cccc(F)c4)c3C2=O)cc1,-,.,.,.,-,.
COc1cc2[nH]c(=O)n(CCCCCC(=O)NC3CCCC3)c(=O)c2cc1OC,-,-[11.5 µM],-,-,-,-
COc1cc(C(C)=O)ccc1Oc1ncnc2c1cnn2-c1ccccc1,-,-,-,-,15µM,-
CC(=O)Oc1ccc(Cn2c(C)c(C(=O)NCc3cccc(C(F)(F)F)c3)sc2=O)cc1,23.1µM,.,.,.,14.6µM,.
CNC(=O)CSc1nc2ccccc2c(=O)n1-c1cc(OC)ccc1OC,-,-,-,-,-,-
Cc1ccc(C)c(NS(=O)(=O)c2cc(C(=O)Nc3ccccc3-c3ccccc3)ccc2C)c1,?,-,-,-,4.61µM,-
